The results in this text go back to PubChem BioAssay AID540256 (National Center for Advancing Translational Sciences (NCATS), 2011).

Out of some 300,000 compounds screened, about 3,700 (1.2%) were called active. Where a call stands in place of a potency, no number is given. About 20% were inconclusive and are not listed. The call rests on the fitted dose curve; tested in HEK293 cells. Many of the other results were omitted from the sample, so actives are more common in it than they were.
Potency means the concentration at half of the fitted maximal effect.

The assay in a line: qHTS for Inhibitors of binding or entry into cells for Lassa Virus. Further: nearly all actives have a fitted effect of over 50% in size. To be noted: Lassa virus pseudotype entry inhibition, cell reporter; series mostly up to 37.9 µM. A general note: Quantitative high-throughput screening tests each substance at several concentrations.
Regarding `CCC1([N+](=O)[O-])COC(c2ccc(C(C)C)cc2)OC1` (stereo not given), the Potency entry was “inactive”.

Consider `N#C/C(=C/c1ccc(N2CCCCC2)o1)C(=O)NCCc1c[nH]c2ccccc12`, for which the Potency was 7.08 µM (active).

Consider `Cc1cccc(N2CCN(C(=O)c3cc4c(=O)[nH]c5ccccc5c4n3C)CC2)c1C`, for which the Potency entry was “inactive”.

Turning to `O=C(NN=CC=Cc1ccccc1)C(O)C(O)C(=O)NN=CC=Cc1ccccc1` (stereo not given), the Potency result is “inactive”.

Turning to `COc1cc2c(cc1OC)CN(C(C)C(=O)Nc1cccc(S(=O)(=O)N3CCOCC3)c1)CC2` (stereo not given), the Potency entry was “inactive”.

On to `Cc1csc(=O)n1CC(=O)Nc1ccc(S(C)(=O)=O)cc1`, for which the Potency result was “inactive”.

As for `CCC[C@@H]1C[C@@]1(CCC)[C@@H](NC(=O)c1ccccc1)c1ccc(C(=O)OC)cc1`, the Potency result is “inactive”.

Regarding `O=C1c2ccccc2C(=O)c2c1cccc2N1CCN(C/C=C/c2ccccc2)CC1`, the Potency entry is “inactive”.

For `O=[N+]([O-])c1cc(S(=O)(=O)Nc2cccc(Cl)c2)ccc1N=Nc1c(O)[nH]c2ccccc12`, the Potency is 11.2 µM (active).

For `CCOC(=O)c1c(NC(=O)C2(C)Cc3ccccc3C(=O)O2)sc2c1CCCC2` (stereo not given), the Potency result was “inactive”.

Turning to `COc1ccccc1N1CC(C(=O)Nc2nnc(SCC(=O)NCC3CCCO3)s2)CC1=O` (stereo not given), the Potency result is “inactive”.

As for `O=C(CSc1nc2ccccc2c(=O)n1CCCO)N1CCc2ccccc21`, the Potency entry was “inactive”.

With `N#CCc1c[nH]c2ccc([N+](=O)[O-])cc12`, the Potency entry is “inactive”.

On to `COc1ccc(CNC(=O)CN2C(=O)c3ccccc3S2(=O)=O)cc1`, for which the Potency entry was “inactive”.

Regarding `Cc1ccc(C(=O)NCC(=O)OCC(=O)NC2CCCCCCC2)cc1`, the Potency entry is “inactive”.

Turning to `Cn1c(SCC(=O)N2CCCc3ccccc32)nc2ccccc2c1=O`, the Potency was 12.6 µM (active).

With `COc1ccc(Nc2nc(-c3ccccc3)cs2)cc1`, the Potency is 20.6 µM (active).

As for `O=C(NC(=O)c1ccccc1)NC(=O)c1ccccc1`, the Potency entry is “inactive”.

In the case of `CCn1nnc2cc(C(=O)Nc3ccc(C(=O)OC(C)C)cc3)ccc21`, the Potency result was “inactive”.

On to `O=C(Nc1ncccc1O)c1ccc(S(=O)(=O)N2CCCCCC2)cc1`, for which the Potency result was “inactive”.

Turning to `CCN(CC(=O)Nc1ccc(OC)cc1)C(=O)c1ccc(Cl)c(S(=O)(=O)N2CCCC2)c1`, the Potency entry was “inactive”.

In the case of `COc1ccc(-c2csc3ncnc(N4CCN(S(=O)(=O)c5ccccc5C#N)CC4)c23)cc1`, the Potency result is “inactive”.

Regarding `COc1ccc(NS(=O)(=O)c2ccc(C)c(C(=O)NCC(c3cccs3)N3CCOCC3)c2)cc1` (stereo not given), the Potency entry is “inactive”.

On to `CC(C)CC(=O)NC(=S)NCc1ccccc1`, for which the Potency entry is “inactive”.

Take `CCn1c(SCC(=O)Nc2ccc(Br)cc2)nc2sc3c(c2c1=O)CCN(C)C3`: the Potency entry was “inactive”.

Regarding `O=C(Nc1ncccc1O)c1ccc(S(=O)(=O)N2CCCC2)cc1`, the Potency entry is “inactive”.

Take `O=C(/C=C/c1ccccc1)N1CCN(Cc2cc(=O)n3nc(-c4ccccc4F)sc3n2)CC1`: the Potency entry was “inactive”.

Consider `O=C(/C=C/c1ccccc1)c1ccccc1O`, for which the Potency entry is “inactive”.

Take `O=C(NCC(c1ccco1)S(=O)(=O)c1cccs1)c1ccc(F)cc1` (stereo not given): the Potency result was “inactive”.

With `Cc1ccc(-c2noc(CCC(N)=O)n2)cc1`, the Potency entry is “inactive”.

Consider `CC(Nc1nc(N2CCCC2)nc2ccccc12)c1ccccc1` (stereo not given), for which the Potency is 12.6 µM (active).

For `O=C(c1cccs1)n1nc(NCc2ccccc2)nc1NCc1ccccc1`, the Potency was 10 µM (active).

As for `O=C(Nc1c[nH]c(=O)[nH]c1=O)OCc1ccccc1`, the Potency result was “inactive”.

On to `O=C(OC12CC3CC(CC(C3)C1)C2)c1ccc(NCc2cc(O)ccc2O)cc1`, for which the Potency was 10 µM (active).

With `COc1ccc(/C=C2/SC(=O)N(CCCCCC(=O)Nc3ccccc3C(=O)O)C2=S)cc1`, the Potency was 11.2 µM (active).

Turning to `Cc1[nH]nc(-c2ccc(OCc3cnn(-c4ccccc4)c3)cc2O)c1Oc1ccc(Cl)cc1`, the Potency result is “inactive”.

In the case of `Cc1cc2c(cc3c(SCc4nc(-c5ccccc5)oc4C)nnc(C)n32)o1`, the Potency result was “inactive”.

Take `CCc1ccc(/C=N/NC(=O)c2ccc(OC3CCCC3)cc2)s1`: the Potency was 2 µM (active).

For `O=S(=O)(O)c1cc2onnc2c2ccccc12`, the Potency entry was “inactive”.

As for `Cc1ccc(N(C(=O)c2sc(C)nc2C)C(C(=O)NC(C)(C)C)c2ccncc2)cc1` (stereo not given), the Potency entry is “inactive”.

`COc1ccc2nc(/N=C(\N)NC(=O)Nc3ccccc3)nc(C)c2c1`: the Potency entry is “inactive”.

For `Cc1cc(Br)ccc1NC(=O)c1cnc(N2CCN(c3ccccn3)CC2)c2ccccc12`, the Potency was 16.4 µM (active).

In the case of `CN(CC(=O)Nc1cccc(F)c1)C(=O)C1CC(=O)N(CCc2ccccc2)C1` (stereo not given), the Potency result was “inactive”.

For the compound `O=C(NCCc1ccco1)c1ccc(OCc2cn3ccccc3n2)cc1`, the Potency result is “inactive”.

Regarding `CC(C)c1nc2sc3c(c2c(=O)n1N)CC(C)(C)OC3`, the Potency result is “inactive”.

For the compound `CC(=O)CSc1nc(CCc2ccccc2)c(C#N)c(=O)[nH]1`, the Potency entry was “inactive”.

Regarding `Cc1ccc(CSCC(=O)N(C)CC(=O)Nc2cccc(F)c2)cc1`, the Potency entry is “inactive”.

Regarding `C/C(=N\NC(=S)NCc1ccccc1)c1ccc(Cl)cc1`, the Potency is 5.8 µM (active).

For `CC(=O)Nc1ccn(Cc2c(F)cccc2Cl)n1`, the Potency entry is “inactive”.

With `Cc1oc(-c2ccccc2)nc1Cn1c(SCc2cccc(C(F)(F)F)c2)nc2cccnc21`, the Potency entry was “inactive”.

Take `CCc1cccc(C)c1NC(=S)N(CCCN1CCN(C)CC1)Cc1cccs1`: the Potency result was “inactive”.

Consider `O=[N+]([O-])c1ccc(C=NN=Cc2ccc([N+](=O)[O-])cc2)cc1`, for which the Potency entry is “inactive”.

For the compound `CCOC(=O)N1CCC(NC(=O)c2cnn(-c3cccc(C)c3)c2C2CCN(C(=O)OC(C)(C)C)CC2)CC1`, the Potency result is “inactive”.

`CC(=O)c1cc(C#N)c(N2CCCCC2)nc1C`: the Potency result was “inactive”.

On to `O=C(Cc1ccccc1)Nc1cccc(NC(=O)c2ccccc2)c1`, for which the Potency entry is “inactive”.

On to `C/C(CC(=O)Nc1ccc(Cl)cc1)=N\NC(=O)C(=O)NCCO`, for which the Potency entry was “inactive”.

As to `Cc1nc(/N=C(\N)NC(=O)NC2CCCCC2)nc2ccccc12`, the Potency was 22.4 µM (active).

Turning to `O=C(COc1cccnc1[N+](=O)[O-])Nc1ccc(Cl)cc1F`, the Potency result is “inactive”.

In the case of `Cc1ccc(OCC(=O)N/N=C\c2ccco2)c(C)c1`, the Potency result is “inactive”.

On to `CC(=O)c1c(C)[nH]c(C(=O)N2CCN(S(=O)(=O)c3ccc(F)c(F)c3)CC2)c1C`, for which the Potency result was “inactive”.

`O=C(COC(=O)c1ccc(O)cc1O)NC(=O)c1ccccc1`: the Potency entry was “inactive”.

In the case of `CCOC(=O)N1CCN(C(=O)C(=O)Nc2sc3c(c2C#N)CC(C)(C)OC3)CC1`, the Potency result was “inactive”.

On to `CN(C)S(=O)(=O)c1ccc(N2CCCC2)c(C(=O)Nc2ccc(Br)cc2F)c1`, for which the Potency result is “inactive”.

Turning to `O=C(Nc1cccc(Br)c1)C1CC(=O)N(C2CCCC2)C1` (stereo not given), the Potency entry is “inactive”.

As to `COc1ccccc1-c1n[nH]c2c1[C@H](C)CC[C@H]2C(C)C`, the Potency entry was “inactive”.

Regarding `Cc1cccc(N2CCN(c3ccc(C(=O)O)cc3NC(=O)c3ccccc3F)CC2C)c1` (stereo not given), the Potency entry was “inactive”.

In the case of `O=C(Nc1ccc2nccnc2c1)c1ccco1`, the Potency entry is “inactive”.

With `c1ccc2c(NC3C4CC5CC(C4)CC3C5)nc(N3CCOCC3)nc2c1` (stereo not given), the Potency result is “inactive”.

Turning to `COc1cc(C(=O)N2CCN(c3ccc(Nc4ccc(C)cc4)nn3)CC2)cc(OC)c1OC`, the Potency result is “inactive”.

`Cc1ccc(OCc2cc(C(=O)N(C)CCn3ccnc3C)no2)cc1C`: the Potency result is “inactive”.

Consider `O=C1/C(=C\c2ccc(O)cc2)CCC1CNc1ccc(Cl)cc1` (stereo not given), for which the Potency entry was “inactive”.

On to `COc1ccc(-c2cc(-c3ccccc3)nc3c2COc2ccc(Cl)cc2-3)cc1`, for which the Potency entry is “inactive”.

For the compound `CC(C)(CNC(=O)c1ccc(Cl)c(S(=O)(=O)N2CCc3ccccc3C2)c1)N1CCOCC1`, the Potency is 11.2 µM (active).

Consider `N#Cc1c(NC(=O)CSc2nc3ccccc3c(=O)n2Cc2ccco2)sc2c1CCCC2`, for which the Potency entry is “inactive”.

For the compound `COc1ccc(C(CNC(=O)c2cc3c(s2)CCCC3)N2CCOCC2)cc1` (stereo not given), the Potency result is “inactive”.

With `O=C(c1ccc(F)cc1)c1c[nH]c(C(=O)NCc2cccnc2)c1`, the Potency entry was “inactive”.

As to `NS(=O)(=O)c1ccc(NC(=O)COC(=O)C2(c3ccc(F)cc3)CCCC2)cc1`, the Potency result is “inactive”.

Regarding `Cc1ccc(S(=O)(=O)N(CC(=O)N2CCc3ccccc3C2)c2cccc(Cl)c2)cc1`, the Potency is 14.1 µM (active).

In the case of `COc1ccc(C(=O)NCC(c2ccco2)N2CCc3ccccc32)cc1OC` (stereo not given), the Potency entry was “inactive”.

On to `Cc1c(Cl)cccc1NC(=S)NCc1ccc2c(c1)OCO2`, for which the Potency entry was “inactive”.

With `COc1cc(/C=C/c2ccc(/C=C/c3cc(OC)c(OC)c(OC)c3)cc2)cc(OC)c1OC`, the Potency is 11.2 µM (active).

With `O=C(Nc1cccc(S(=O)(=O)N2CCOCC2)c1)C12CC3CC(CC(C3)C1)C2`, the Potency entry was “inactive”.

Turning to `CN1CCOC1c1ccc(C2OCCN2C)cc1` (stereo not given), the Potency entry is “inactive”.

For `N#C/C(=C\c1ccc(O)c(O)c1)C(=O)NCc1ccccc1`, the Potency entry is “inactive”.

With `O=C(CCc1ccccc1Cl)Nc1ccc(S(=O)(=O)Nc2nccs2)cc1`, the Potency entry is “inactive”.

Consider `Cc1cc(C(=O)Cn2cnc3cc([N+](=O)[O-])ccc3c2=O)c(C)n1CC1CCCO1` (stereo not given), for which the Potency entry is “inactive”.

In the case of `c1ccc(-c2cc3c(NCC4COc5ccccc5O4)ncnc3s2)cc1` (stereo not given), the Potency was 11.6 µM (active).

Turning to `Cc1ccc(S(=O)(=O)N(CC(=O)Nc2cccc([N+](=O)[O-])c2)Cc2ccc(Cl)cc2)cc1`, the Potency result was “inactive”.

For `Cc1ccc(Br)c(NS(=O)(=O)c2cccc(C(=O)N3CCNC(=O)C3)c2)c1`, the Potency result is “inactive”.

Take `COc1ccccc1N(C)S(=O)(=O)c1ccc(Cl)c(C(=O)Nc2ccncc2)c1`: the Potency result was “inactive”.

In the case of `N#CC1(Nc2ccc(-c3ccc(Cl)cc3)cc2)CCCC1`, the Potency result was “inactive”.

In the case of `Cc1cccn2c(=O)c(/C=C3\SC(=S)N(CC(C)C)C3=O)c(NCCCOC(C)C)nc12`, the Potency result is “inactive”.

On to `O=C(Nc1cccc(S(=O)(=O)N2CCCCC2)c1)c1ccc2c(c1)OCO2`, for which the Potency entry is “inactive”.

Turning to `CN(c1ccccc1)S(=O)(=O)c1cccc(NC(=O)Cc2ccc(Cl)cc2)c1`, the Potency was 8.91 µM (active).

`Fc1ccc(N2CCN(Cc3ccc4c(c3)OCO4)CC2)cc1`: the Potency entry was “inactive”.

Consider `COc1cccc(NC(=O)C/C(C)=N/NC(=O)C2CCCCC2)c1`, for which the Potency result was “inactive”.

In the case of `COC(=O)c1ccc(C(=O)OC)c(NC(=S)N2CCN(c3cc(Cl)ccc3C)CC2)c1`, the Potency is 4.47 µM (active).

Take `Cc1ccc(CNC(=O)COc2ccc3c(c2)CCC3)cc1`: the Potency was 18.4 µM (active).

For `O=C(CSC(=S)N1CCOCC1)c1ccccc1`, the Potency is 14.6 µM (active).

Take `CC(C)CC1(C)NC(=O)N(CC(=O)Nc2ccc3c(c2)OCCO3)C1=O` (stereo not given): the Potency entry was “inactive”.

As for `Cc1ccc(-c2csc(NC(=O)Cc3cccs3)n2)cc1C`, the Potency was 15.8 µM (active).

Turning to `Cc1ccccc1NC(=O)c1cc(S(=O)(=O)N2CCOCC2)cs1`, the Potency result is “inactive”.

With `Cc1cccc(N2CCN(C(=O)CCn3c(=O)c4cccn4c4cccnc43)CC2C)c1` (stereo not given), the Potency was 7.94 µM (active).

With `O=C(Nc1nnc(S(=O)(=O)N2CCCc3ccccc32)s1)c1cccc(F)c1`, the Potency result was “inactive”.

With `CCCC=Cc1ccc(CN2C(C(C)C)C(=O)N(Cc3cn(CC4CCCCC4)nn3)CCS2(=O)=O)cc1` (stereo not given), the Potency was 25 µM (active).
